Results: PubChem BioAssay AID743201 (The Scripps Research Institute Molecular Screening Center, 2013)
The campaign covered roughly 1,500 compounds. About 420 (28%) were called active. The list is a sample of the results. Unmarked numbers belong to inactive results. Cut-off read from the data, not from the text of the source: active = inhibition above about 9.5%; inactive = the rest.

assay: cytotoxicity in LD9 cells, cytotoxicity control for cell surface PrPc inhibitor project, cell-based, luminescence, high throughput (AID 743201); conditions: luminescence viability, at 13.8 µM, hits give high values

Row | Compound | inhibition
1 | O=C(Nc1ccc(N2CCN(C(=O)c3ccccc3)CC2)c(Cl)c1)c1cccnc1 | 10.4% (active)
2 | CO[C@H]([C@H](C)/C=C/N(C)C=O)[C@@H](C)C(=O)CC[C@H](C)[C@H](O)[C@H](C)[C@H]1OC(=O)/C=C/C(C)=C/[C@H](O)[C@H](OC)C[C@@H]2C=CC[C@@H](C[C@H](OC)[C@@]3(CO3)[C@@H](OC)C[C@@H](OC)[C@@H]1C)O2 | 22.6% (active)
3 | CCCc1nc(SCC(=O)Nc2ccc(S(=O)(=O)N(C)C)cc2)c2ccccc2n1 | 11.4% (active)
4 | Cn1c(=S)sc2ccc3ccccc3c21 | -9.96%
5 | CC(=O)Nc1cccc(OCC(=O)/C=C2\N(C)c3ccccc3C2(C)C)c1 | 13.8% (active)
6 | COc1cccc2sc3cc(NCC[C@@H]4CCCN4C)ccc3c(=O)c12 | 3.87%
7 | Cc1ccsc1C(=O)OCC(=O)Nc1cccc(F)c1 | -2.87%
8 | C=CCNC(=O)CSc1nc2scc(-c3ccco3)c2c(=O)n1CC=C | -1.71%
9 | COc1ccc(C(=O)Nc2nc(-c3ccc(S(=O)(=O)N4CCOCC4)cc3)cs2)cc1 | 24.7% (active)
10 | CC(=O)c1nc(N2C(=O)C3CC=C(C)CC3C2=O)sc1C (stereo not drawn) | -5.65%
11 | O=C(Cc1ccccc1)Nc1cccc(NC(=O)c2ccccc2)c1 | -4%
12 | O=C(NC(Nc1nc2ccc([N+](=O)[O-])cc2s1)(C(F)(F)F)C(F)(F)F)c1ccccc1 | 60.2% (active)
13 | CCOC(=O)c1c(C)[nH]c(=S)c(C#N)c1-c1ccccc1 | -0.71%
14 | CCCOc1ccc(C2C(C(=O)c3ccc(C)o3)=C(O)C(=O)N2CCCn2ccnc2)cc1 (stereo not drawn) | -8.43%
15 | O=C(COC(=O)c1ccccc1SCC(=O)NC1CCCCC1)NC1CCCCC1 | -4.15%
16 | Cc1nc(/N=C(\N)NC(=O)NC2CCCCC2)nc2ccccc12 | 13.3% (active)
17 | O=C(/C=C/c1ccc([N+](=O)[O-])o1)NNC(=O)c1ccc(F)cc1 | 81% (active)
18 | Cc1sc2ncnc(SCC(=O)Nc3ccc(CN4CCCC4)cc3)c2c1C | 4.39%
19 | Cc1ccc(Oc2cnn(-c3ccccc3)c(=O)c2Br)cc1 | -5.84%
20 | Cc1cc2ccccc2n1CCNC(=O)COc1ccc2ccccc2c1 | 3.16%
21 | O=C(Nc1cccn(Cc2ccccc2Cl)c1=O)NC1CCCCC1 | -0.08%

Row | Compound | inhibition
22 | O=C(Nc1ccc(C2CC2(Cl)Cl)cc1)c1cccc([N+](=O)[O-])c1 (stereo not drawn) | 22.1% (active)
23 | N#Cc1ccc(OCC(=O)Nc2nc(-c3ccccn3)cs2)cc1 | 6.29%
24 | CCCCCCCCCCCCn1ccc(=N)cc1 | 33.6% (active)
25 | Cc1cc2cc(CNC(=O)c3ccc(S(=O)(=O)N4CCOCC4)cc3)ccc2[nH]1 | -3.01%
26 | CC(=O)N1CCCc2cc(S(=O)(=O)N3CCCC(C(=O)N4CCN(c5cccc(Cl)c5)CC4)C3)ccc21 (stereo not drawn) | 24.1% (active)
27 | CC(=O)c1sc2nc(SCC(=O)N3CCCCC3)[nH]c(=O)c2c1C | -4.99%
28 | COC(=O)CSc1nc(C2CC2)nc2ccccc12 | 2.09%
29 | CCOC(=O)c1c(-c2ccccc2)oc2cc(Br)c(O)cc12 | -6.88%
30 | COC(=O)Cc1[nH]n(-c2nc3ccccc3s2)c(=O)c1C(C)=Nc1ccc(OC)cc1 | -5.36%
31 | O=C1CCCC2=C1C(c1cccs1)n1nc(SCc3ccccc3)nc1N2 (stereo not drawn) | -3.22%
32 | CC1(C)Cc2ccccc2-c2[nH]c(=S)[nH]c(=O)c21 | 0.24%
33 | COc1ccc(NC(=O)COC(=O)CNC(=O)C2CCCCC2)cc1 | -1.65%
34 | N#Cc1c(-c2cccs2)nc(SCC(=O)c2ccc(Br)cc2)[nH]c1=O | -2.36%
35 | CC(=O)N1c2ccc(S(=O)(=O)N3CCCC(C(=O)Nc4cccc(F)c4)C3)cc2CC1C (stereo not drawn) | 10.8% (active)
36 | Cc1ccc(CNC(=O)Nc2nnc([C@H]3C[C@H](O)[C@@H](CO)O3)s2)cc1 | -1.07%
37 | Cc1[nH]n(-c2ccccc2)c(=O)c1/C=N/NC(=O)c1ccoc1C | 21.3% (active)
38 | O=C(c1ccc(F)cc1)c1cn(Cc2ccc(F)cc2)c2cc3c(cc2c1=O)OCCO3 | 0.17%
39 | CN1/C(=C\C(=O)c2oc3ccccc3c2N)C(C)(C)c2ccccc21 | 7.55%
40 | COc1ccc(S(=O)(=O)N2CCOCC2)cc1NC(=O)CSc1ncnc2ccccc12 | -10%
41 | CN(C)CCNC(=O)c1ccc(Cl)c2cc3ccccc3nc12 | 62.4% (active)
42 | NC(=O)C1CCN(Cc2nc3c(Br)cc(Br)cc3c(=O)[nH]2)CC1 | -0.26%

Row | Compound | inhibition
43 | COc1ccc2c(Cl)c(-c3nnco3)sc2c1 | 0.91%
44 | Cc1cccc(CS(=O)(=O)c2ncc(Cl)c(C(=O)Nc3ccc(F)cc3)n2)c1 | 97.1% (active)
45 | CCC(C)(O)C(=O)OC1C(=O)OC2CC3C(C)=CC(=O)C(O)C3(C)C3C4(O)OCC23C1C(C)C4O (stereo not drawn) | 31.5% (active)
46 | CCCCCCCCn1c2c(c(=N)c3c1CCC3)CCCC2 | 27.8% (active)
47 | O=c1[nH]cccc1-c1nc2ccccc2n1Cc1ccc(Cl)cc1 | 18% (active)
48 | CCCCNc1c(-c2cccc(Sc3ccc(OC)cc3)c2)nc2ccccn12 | 17.3% (active)
49 | COc1ccc(OC)c(NC(=O)c2cc(-c3cc(F)ccc3OCC3CCCO3)n[nH]2)c1 (stereo not drawn) | 6.36%
50 | Cc1ccc(CSc2ccc(S(=O)(=O)N3CCCCC3)cn2)cc1 | -3.1%
51 | Cc1ccnc(NC(=O)C2CCN(S(=O)(=O)c3c(C)c(C)cc(C)c3C)CC2)c1 | -5.26%
52 | Cc1ccc(NC(=O)c2sc3nc(N)c(C#N)cc3c2N)cc1 | 14.7% (active)
53 | N#C/C=C1\Sc2ccccc2C(=O)N1CC(=O)N1CCN(S(=O)(=O)c2ccccc2)CC1 | -0.34%
54 | CCc1nc(SCC(=O)NNC(=O)c2ccc(C)cc2)c2ccccc2n1 | -9.92%
55 | FC(F)(F)c1cccc(NC(=S)OC2CCC23CCC(c2ccccc2)CC3)c1 (stereo not drawn) | 6.03%
56 | O=C(Oc1ccccc1)Oc1ccc2c(c1)oc(=O)c1ccccc12 | -2.43%
57 | CCCCC(=O)NC(c1ccc(OC)c(OC)c1)c1ccc2cccnc2c1O (stereo not drawn) | 34.6% (active)
58 | Cc1cccc(NC(=O)c2nc(S(=O)(=O)Cc3ccccc3)ncc2Cl)c1 | 88.2% (active)
59 | CC(=O)N1CCCc2cc(S(=O)(=O)N3CCCC(C(=O)NCc4ccc(Cl)cc4)C3)ccc21 (stereo not drawn) | 4.27%
60 | O=C(CC(O)(C(F)(F)F)C(F)(F)F)Nc1ccc(Cl)c(Cl)c1 | 59.4% (active)
61 | COc1cc(-n2c(=S)[nH]c3ccc(C)cc3c2=O)c(Cl)cc1Cl | -3.19%
62 | CCc1c(C)nc2cc(-c3cccs3)[nH]n2c1=O | -5.48%
63 | Fc1ccc2[nH]c3c(N4CCSCC4)ncnc3c2c1 | 49.1% (active)
